Data from PubChem BioAssay (NCATS).
Results filed as inconclusive are left out. A call without a number means that no potency is given here. Active and inactive are the calls of the source. Calls come from the whole dose curve; as a rule, active = well fitted inhibition curve with a large enough effect in the repeat runs; inconclusive = weak or mixed curves; inactive = no such curve, though single readings can be large or run the other way.
Potency is the fitted concentration of half-maximal effect.

The compounds below were run against Cytochrome P450 3A4 (Homo sapiens) (UniProt P08684) (assay: Cytochrome P450 family 3 subfamily A member 4 (CYP3A4) small molecule antagonists: luciferase qHTS assay (AID 1645841; note: nearly all actives have a fitted effect of over 45% in size)). Settings: P450-Glo CYP3A4 enzyme assay, luciferin luminescence; series mostly up to 57.4 µM.
Sequence of Cytochrome P450 3A4 (Homo sapiens) (P08684 whole entry, looked up): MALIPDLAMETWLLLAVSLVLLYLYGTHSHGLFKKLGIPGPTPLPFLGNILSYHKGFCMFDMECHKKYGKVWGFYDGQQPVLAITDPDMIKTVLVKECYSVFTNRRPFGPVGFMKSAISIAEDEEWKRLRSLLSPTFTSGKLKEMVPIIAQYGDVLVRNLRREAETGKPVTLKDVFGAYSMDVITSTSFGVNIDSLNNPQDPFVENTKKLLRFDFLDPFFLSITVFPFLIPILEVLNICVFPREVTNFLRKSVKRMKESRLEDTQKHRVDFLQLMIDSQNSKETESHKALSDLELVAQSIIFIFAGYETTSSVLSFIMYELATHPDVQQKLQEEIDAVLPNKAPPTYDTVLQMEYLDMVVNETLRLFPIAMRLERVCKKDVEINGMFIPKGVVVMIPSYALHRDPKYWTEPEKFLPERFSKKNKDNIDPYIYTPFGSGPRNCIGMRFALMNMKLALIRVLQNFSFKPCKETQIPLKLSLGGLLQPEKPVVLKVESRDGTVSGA
Outline: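 P450-Glo CYP3A4 enzyme with proluciferin substrate preincubated 10 min with compound at room temperature, then NADPH regeneration 1 h. Luciferin detection reagent added for 20 min; luminescence recorded. Ketoconazole positive control.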
C[S+](=O)([O-])Nc1ccc(-c2ccc3nc(-c4ccc(OC(F)(F)F)cc4)[nH]c3c2)cc1 was tested, and the Potency was “inactive”.
With OC[C@H]1O[C@@H]2O[C@H]3[C@H](O)[C@@H](O)[C@@H](O[C@H]4[C@H](O)[C@@H](O)[C@@H](O[C@H]5[C@H](O)[C@@H](O)[C@@H](O[C@H]6[C@H](O)[C@@H](O)[C@@H](O[C@H]7[C@H](O)[C@@H](O)[C@@H](O[C@H]1[C@H](O)[C@@H]2O)O[C@@H]7CO)O[C@@H]6CO)O[C@@H]5CO)O[C@@H]4CO)O[C@@H]3CO the Potency was “inactive”.
With CC(C)OCc1cc(CN2CCN(c3ccccc3)CC2)c(O)c2ncccc12 the Potency was “inactive”.
For Cc1ccc(Nc2nc3nonc3nc2Nc2cccc(C(F)(F)F)c2)cc1Cl, the Potency was “inactive”.
For CN[C@H](CC(C)C)C(=O)N[C@H]1C(=O)N[C@@H](CC(N)=O)C(=O)N[C@H]2C(=O)N[C@H]3C(=O)N[C@H](C(=O)N[C@H](C(=O)O)c4cc(O)cc(O)c4-c4cc3ccc4O)[C@H](O)c3ccc(c(Cl)c3)Oc3cc2cc(c3O[C@@H]2OC(CO)[C@@H](O)[C@H](O)[C@@H]2O[C@H]2C[C@](C)(N)[C@H](O)[C@H](C)O2)Oc2ccc(cc2Cl)[C@H]1O (stereo partly drawn), the Potency was “inactive”.
For O=C(O)CN(CC(=O)O)Cc1cc2c(-c3ccccc3C(=O)O)c3cc(CN(CC(=O)O)CC(=O)O)c(=O)cc-3oc2cc1O, the Potency was “inactive”.
In the case of CCc1ccc(CNC(=O)C2CCCN(c3nnc(C)c4c(C)n(-c5ccccc5)nc34)C2)cc1 (stereo not drawn), the Potency is reported as 1.9 µM (active).
In the case of Cc1ccc(-n2nc3c(N4CCCC(C(=O)NCc5ccccc5C)C4)nnc(C)c3c2C)cc1 (stereo not drawn), the Potency is reported as 1.69 µM (active).
